Assay outcomes (PubChem)
Only some compounds are listed: those with a hit (about 5.2% of all), similar ones and a draw of the others.
SKN-1 block: suppressors of acrylamide-induced Pgst-4::GFP reporter in worms, primary screen, SKN-1 inhibitor project, whole organism, uHTS, GFP/RFP fluorescence ratio, strain VP596; 360,000 tested, 0.49% active; inhibition, % at 21.8 µM; C. elegans VP596 Pgst-4::GFP/RFP ratio, 24 h;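 active = interference check ratio from 0.5 to 1.5 plus GFP to RFP signal ratio inhibition reaching or exceeding a fixed threshold, cut at about 30% in these data, passing the limit was not always enough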
Vif inh: HIV Vif self-association inhibitors, primary screen, imaging, HEK293T, single point | 340,000 tested, 0.35% active | HEK293T cells, Vif self-association by quenched fluorescence, 24 h | inhibition, % at 7.49 µM | AID 602346, 2012; in the data active = inhibition above about 50%, passing the limit was not always enough
GRIN3A LBD mod: binders of NR3A ligand-binding domain, primary screen, biophysical, differential scanning fluorimetry, uHTS. AID 1259313, 2017. Tm shift relative to glycine control, % at 25 µM. Glutamate receptor ionotropic, NMDA 3A (GRIN3A) ligand-binding domain. NR3A LBD differential scanning fluorimetry, Tm shift; 0% = protein alone, 100% = glycine-bound protein. 340,000 tested, 2.5% active;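 active = melting temperature shift of at least 10% of the positive control shift, at one fixed dose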
NadD block: inhibitors of S. aureus NadD, primary screen, biochemical, colorimetric, uHTS; purified NadD enzyme, colorimetric absorbance read-out; inhibition, % at 20 µM; 360,000 tested, 0.78% active; Nicotinate-nucleotide adenylyltransferase NadD (Staphylococcus aureus N315); in the data active = inhibition above about 26%
SMARCA2 act: SMARCA2 (BRM) function activators, primary screen, cell-based, luminescence, high throughput; 370,000 tested, 1% active; activation, % at 9.1 µM; MG213 cells, MMTV-luciferase reporter, dexamethasone, overnight; in the data active = activation above about 7.8%;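 note: 0% = vehicle wells and 100% = reference activator wells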
esBAF inh: Bmi1 luciferase reporter increase in mESCs, primary screen, esBAF inhibitor project, mouse ES cells, Bmi1 luciferase knock-in, single point; AID 602393, 2012; 24 h; 100% = twice the neutral-well signal; reporter increase, % at 12.5 µM; 350,000 tested, 2% active; in the data active = activation above about 40%;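 note: 0% = median of the plate's neutral control wells and 100% = double that signal; a rise in the Bmi1 reporter signal indicates esBAF inhibition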
SMARCA2 conf: SMARCA2 (BRM) function activators, confirmation, cell-based, luminescence, triplicate; AID 652260, 2013; activation, % at 9.1 µM; MG213 cells, MMTV-luciferase with dexamethasone, overnight; MG213 cells expressing E1A, Rb sequestered; DMSO wells 0%, reference activator 100%; 3,500 tested, 30% active; shares compounds with SMARCA2 act;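 active = activation above its plate's cutoff, the mean activation of tested wells plus 3 SD, cut at about 7.9% in these data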
GAL4-VP16 Luc: GAL4-VP16 luciferase reporter activation, counter-screen for SMARCA2 (BRM) activator project, cell-based, pG5luc, luminescence, high throughput. shares compounds with SMARCA2 act. HEK293 GAL4-VP16 pG5luc reporter; scaled: DMSO wells 0%, SAHA wells 100%. activation, % at 9.1 µM. 3,500 tested, 41% active;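 active = activation above the solvent-only control well mean plus 3 SD, averaged across control plates, cut at about 5.2% in these data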
* marks the source's active call; other numbers are inactive results; ? = inconclusive; / = no result shown; ! = not active in a repeat.

SMILES | SKN-1 block | Vif inh | GRIN3A LBD mod | NadD block | SMARCA2 act | esBAF inh | SMARCA2 conf | GAL4-VP16 Luc
O=C1NC(=O)/C(=C\c2ccc(O)cc2O)S1 | -7.1 | 5.9 | -10.6 | -2.1 | 13.0* | / | 6.4 | 2.9
O=C(NCC[C@H]1CC[C@@H](NC(=O)C2CC2)[C@@H](CO)O1)c1cnccn1 | / | / | / | / | / | -4.8 | / | /
O=C(Nc1nnc(C2CC2)s1)C1COc2ccccc2O1 (centres undefined) | -12.4 | -6.7 | 0.6 | 2.1 | 12.2* | / | 6.9 | 14.4*
O=P(Cc1cccc[n+]1[O-])(c1ccccc1)c1ccccc1 | -7.2 | 12.8 | -1.4 | -2.1 | 3.2 | / | / | /
Cc1ccc2c(c1)C(=NC1CCCCC1)c1cc3ccccc3nc1-2 | 1.7 | 0.1 | -5.4 | -2.9 | 11.4* | / | 10.8* | 7.6*
O=C(c1cnc(N2CCN(c3ncccn3)CC2)c2ccccc12)N1CCN(c2ccccn2)CC1 | 13.8 | -22.2 | 0.3 | 8.2 | -4.2 | 14.8 | / | /
Cc1ccc(C(=O)/C=C/c2ccc3c(c2)OCO3)o1 | -1.5 | -7.0 | 0.1 | -0.6 | 10.9* | 12.5 | 9.4* | 2.2
Cc1ccsc1/C=C1/SC(N2CC(C)OC(C)C2)=NC1=O (centres undefined) | -6.3 | -7.1 | -3.8 | 4.0 | 10.6* | / | -0.1 | 0.8
O=C(Nc1ccc(F)cc1)C(c1ccccc1)N1CCN(c2ccncc2)CC1 (centres undefined) | -5.4 | / | / | / | 8.3* | / | 1.5 | -0.3
Cc1nc(NC(=O)/C=C/c2ccccc2)sc1C(=O)N(C)C | -1.7 | 1.6 | -1.2 | -7.3 | 10.0* | / | 2.9 | 6.2*
CC1=C(C(=O)OCc2ccccc2)C(c2ccccc2)NC(=O)N1 (centres undefined) | 1.3 | 25.5 | -3.6 | -4.3 | -0.4 | -7.2 | / | /
Cc1ccc(Nc2nc3ccccc3[nH]2)nc1 | 4.3 | -7.9 | 5.0 | -1.1 | 8.7* | 30.2 | 6.5 | 19.1*
N#CCS(=O)(=O)c1cccc[n+]1[O-] | / | / | / | / | 8.8* | / | -4.3 | 1.4
Cc1ccc(NC(=O)Nc2cnccn2)cc1 | 23.2 | / | 1.5 | -0.6 | 10.0* | / | 4.2 | 3.7
Nc1nnnn1/N=C/c1ccc(O)cc1 | 32.1 | -0.3 | 0.1 | 0.8 | -0.5 | -3.6 | / | /
COc1ccc(CCN2C(=O)C(Oc3ccccc3C)C2c2ccc3c(c2)OCO3)cc1 (centres undefined) | 1.3 | -7.1 | 0.4 | -1.9 | -1.9 | / | / | /
N#Cc1ccc(-c2ccc3c(c2)[C@@H]2[C@@H](CCN2C(=O)c2ccc4c(c2)OCO4)[C@H](CO)N3)cc1 | / | / | / | / | / | -5.7 | / | /
COc1ccccc1NC(=O)c1cc2ccccc2o/c1=N\O | -12.8 | -5.3 | -7.4 | 7.7 | 6.9 | 38.9 | / | /
O=C(O)C(=O)/C(=C\c1ccccc1)c1ccc2ccccc2n1 | 9.1 | 27.6 | -1.3 | 3.0 | 7.6 | 37.1 | / | /
O=C(NC1CCCC1)C(c1ccc(F)cc1)N1CCC(O)(c2ccc(Cl)cc2)CC1 (centres undefined) | 0.9 | / | / | / | 12.8* | / | -0.8 | -0.8
Cc1ccc(C(=O)N/C(=C/c2ccco2)C(=O)NCC2CCCO2)cc1 (centres undefined) | 8.1 | -3.5 | -6.6 | -1.5 | 9.9* | / | 2.5 | 1.4
Cc1c(C(=O)OCC(=O)N2CCC(C)CC2)oc2ccccc12 | 8.5 | -5.5 | 3.0 | -8.8 | 9.2* | 26.9 | -1.2 | 4.0
N=C1/C(=C\c2ccc(OC(=O)c3ccccc3)cc2)C(=O)N=C2SC(N3CCOCC3)=NN12 | 4.4 | 20.6 | -9.3 | 18.0 | 0.8 | 1.9 | / | /
Cc1cc(NC(=O)c2ccc3c(c2)C(=O)N(CC(C)C)C3=O)no1 | 1.8 | -3.8 | -0.1 | -6.8 | -0.8 | / | / | /
CCC(CC)C(=O)NCCN1CCN(C(=O)C(CC)CC)CC1 | -16.9 | ? | 0.4 | 2.9 | -1.5 | 1.6 | / | /
SMILES | SKN-1 block | Vif inh | GRIN3A LBD mod | NadD block | SMARCA2 act | esBAF inh | SMARCA2 conf | GAL4-VP16 Luc
C[C@@H](NC(=O)C[C@@H]1C=C[C@H](NC(=O)C2CC2)[C@@H](CO)O1)c1ccccc1 | / | / | / | / | / | -2.8 | / | /
Cc1cc(O)c(CN(C)C)c2c1C(=O)/C(=C/c1ccco1)O2 | 2.7 | -5.4 | 3.8 | -2.6 | -1.1 | 0.9 | / | /
CCCNC(=O)N1[C@@H](CO)[C@H](c2ccccc2)[C@@H]1CNC(=O)c1ccccc1 | / | / | / | / | / | 1.7 | / | /
CCc1nc2ccccc2nc1N1CCN(S(=O)(=O)c2ccc(Cl)cc2)CC1 | -4.1 | -0.9 | 1.8 | 0.4 | 9.4* | -4.3 | -3.2 | 0.3
CCN(CC(=O)Nc1cccc(OC)c1)C(=O)c1ccc(C)s1 | 19.2 | 2.1 | 3.1 | -5.9 | 8.2* | 1.7 | 1.1 | 2.6
Cc1cc(C)c(NN=c2c(=O)c3ccccc3c2=O)c(C)c1 | 8.8 | 2.7 | 3.5 | -7.3 | 7.3 | 30.3 | / | /
O=C(CN1CCOCC1)NCC[C@@H]1CC[C@@H](NC(=O)c2ccccc2F)[C@H](CO)O1 | / | / | / | / | / | -3.6 | / | /
CCn1c([N+](=O)[O-])nc2c1c(=O)[nH]c(=O)n2C | -1.9 | -4.8 | -1.9 | 8.0 | 19.4* | -1.8 | 55.8* | 1.5
O=Nc1c2nc3ccccc3n(O)c-2c2ccccc12 | 4.3 | -1.2 | / | -4.3 | 8.0* | 48.3* | 28.5* | 5.5*
COc1ccc(NC(=O)Nc2ccc3c(c2)C(=O)N([C@@H](C)CO)C[C@@H](C)[C@H](CN(C)C(=O)Nc2c(C)noc2C)OCCCC[C@@H](C)O3)cc1 | / | / | / | / | / | -0.4 | / | /
COc1ccc(S(=O)(=O)N(C)C[C@@H]2Oc3cc(C#CC4CC4)ccc3S(=O)(=O)N([C@@H](C)CO)C[C@@H]2C)cc1 | / | / | / | / | / | -1.1 | / | /
Cc1cc(C(=O)CN2C(=O)NC3(CCCC3)C2=O)c(C)n1-c1ccc2c(c1)OCO2 | 12.1 | 6.1 | -2.4 | 1.0 | 9.4* | / | -2.3 | 1.7
